Measurements taken from PubChem BioAssay (NCATS).
Values without a mark were called inactive. Inconclusive results are not listed. A call without a number means that no potency is given here. Calls of active or inactive are those of the source. The call rests on the fitted dose curve; in most records, active means well fitted curve in the direction sought with a large enough effect; inconclusive means small, poorly fitted or top-dose-only effect, or another doubt; inactive means no such curve, though single readings can be large; an effect the other way counts as inactive or inconclusive.

Columns and labels:
[1] = system: Zika virus NS2B-NS3 protease (unlinked complex); experiment: Primary screen GU Rhodamine qHTS for Zika virus inhibitors: Unlinked NS2B-NS3 protease assay (AID 1347159); further: nearly all actives have a fitted effect of over 60% in size
Outline: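 Percent inhibition came from the 15-min rise in Rhodamine110 fluorescence (1.5 microM substrate, ~15% conversion), normalized to no-inhibitor and no-enzyme wells and Hill-fitted. Unlinked protease, 25 nM, pH 8.0 Tris buffer; compounds up to 114 microM, 15-min preincubation.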

[2] = system: Zika virus NS2B-NS3 protease (linked construct); experiment: Primary screen NINDS Rhodamine qHTS for Zika virus inhibitors (AID 1347160); further: nearly all actives have a fitted effect of over 55% in size
Outline: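 Rhodamine110-peptide cleavage (1.5 µM substrate) by 25 nM linked NS2B-NS3 enzyme at pH 8.0 (Tris, Tween 20), after 15 min RT preincubation with compounds; 15-min fluorescence change normalized to controls and Hill-fitted.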

[3] = biological target: Calcium and integrin-binding protein 1 (Homo sapiens) (UniProt Q99828); experiment: Primary qHTS for Identification of Calcium Integrin Binding Protein 1 (CIB1) Competitor (AID 1508620);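 further: GST tagged CIB1 binding a fluorescein labelled alphaIIb integrin peptide tracer; top concentration of the series differs between compounds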
Outline: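 CIB1-GST (1 uM final) and compound incubated 15 min at room temperature before adding FITC-alphaIIb peptide tracer (100 nM final). Competition for binding read by fluorescence polarization (ex 480, em 540) after another 15 min at room temperature.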

[4] = biological target: Glutathione peroxidase 1 (Homo sapiens) (UniProt P07203); experiment: Primary qHTS Assay for Inhibitors of Recombinant Selenoprotein Glutathione Peroxidase 1 (GPX1) (AID 1845191); further: nearly all actives have a fitted effect of over 65% in size
Outline: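 NADPH consumption tracked by fluorescence at 340/450 nm between t=0 and t=15 min, room temperature. Final mix: 10 nM GPX1, 100 nM glutathione reductase, 1 mM GSH, 0.5 mM NADPH, 0.5 mM cumene hydroperoxide, 0.01% BSA; 30 min compound–enzyme preincubation.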

[5] = biological target: Phospholipid hydroperoxide glutathione peroxidase GPX4 (Homo sapiens) (UniProt P36969); experiment: Primary qHTS Assay for Inhibitors of Recombinant Selenoprotein Glutathione Peroxidase 4 (GPX4) (AID 1845192); further: nearly all actives have a fitted effect of over 65% in size
Outline: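 NADPH consumption followed by fluorescence at 340/450 nm, t=0 and after 15 min at room temperature. Reaction started with cumene hydroperoxide (0.5 mM final) after 30 min compound–GPX4 preincubation; final 200 nM GPX4, 100 nM GR, 1 mM GSH, 0.5 mM NADPH.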

[6] = biological target: Luciferin 4-monooxygenase (Photinus pyralis) (UniProt P08659); experiment: Primary firefly luciferase (FLuc) qHTS assay for identification of artifact compounds. (AID 1845220); settings: outcome: dose series up to 54.1 µM unless noted; further: nearly all actives have a fitted effect of over 60% in size
Outline: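 Compounds sat 15 min at room temperature with 10 uM luciferin and 10 uM ATP (pH 7.6 Tris acetate). Firefly luciferase (10 nM final) was then added, and luminescence was read 5 min later. Data normalized to no-enzyme and DMSO controls were Hill-fitted.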

[7] = Primary fluorescence-based thiol-reactive (MSTI) qHTS assay for identification of artifact compounds. (AID 1845221);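 further: thiol-reactive compounds lower the probe fluorescence signal; nearly all actives have a fitted effect of over 65% in size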
Outline: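 MSTI probe at 4 uM final in 2% DMSO/PBS pH 7.4; compounds, 1 h at room temperature in dark. Fluorescence Ex/Em 525/598 nm, normalised to Acetyl-MSTI and MSTI, fitted to 4-parameter Hill.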

[8] = system: Nanoluciferase (engineered Oplophorus gracilirostris luciferase); experiment: Primary Nanoluciferase (NLuc) qHTS assay for identification of artifact compounds. (AID 1845222)
Outline: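 Luminescence from secreted NLuc (filtered, 1:55-diluted S16 cell medium) read 5 min after Nano-Glo substrate; compounds preincubated 15 min, RT. Hill fits of inhibition normalized to DMSO and no-enzyme.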

[9] = Primary redox qHTS assay for identification of artifact compounds. (AID 1845223)
Outline: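 Redox-cycling detection via DTT (250 uM final) oxidation coupled to Amplex Red (25 uM)/HRP (250 mU/mL) in HBSS. 15 min preincubation plus 30 min after DTT, room temperature. Ex/Em 525/598 nm; 4-parameter Hill fit against DMSO and 10 uM DA3003.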

HaCat = experiment: Cytotoxic Profiling of Annotated Libraries Using Quantitative High-Throughput Screening (AID 1296008); settings: Five cell lines viability, CellTiter-Glo ATP luminescence, 48-72 h; max response: stronger effect = lower value; further: nearly all actives have a fitted effect of over 60% in size; further: potency means the concentration at half of the fitted maximal effect
Outline: (§1)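 Cytotoxicity was measured as CellTiter-Glo ATP luminescence, read after 10 min at room temperature. Compound treatment of the cells lasted 48 or 72 hr at 37 degrees Celsius in a qHTS format.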

NIH3T3 = experiment: as above; settings: Five cell lines viability, CellTiter-Glo ATP luminescence, 48-72 h; max response: stronger effect = lower value
Outline: as §1

CASKI = experiment: Primary qHTS to identify gynecologic anti-cancer compounds using libraries of approved drugs and bioactive compounds (AID 1345084); settings: Gynecologic cancer cell panel viability, ATPlite luminescence, 48 h; series mostly up to 57.5 µM; further: nearly all actives have a fitted effect of over 55% in size; further: potency means the concentration at half of the fitted maximal effect
Outline: (§2)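 Cells, 1,000 per well, plated 16 h, then exposed 48 h at 37 C to compounds. Viability by ATPlite luminescence after 15 min at room temperature.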

OV90 = experiment: as above; settings: Gynecologic cancer cell panel viability, ATPlite luminescence, 48 h; series mostly up to 57.5 µM
Outline: as §2

PA-1 = experiment: as above; settings: Gynecologic cancer cell panel viability, ATPlite luminescence, 48 h; series mostly up to 57.5 µM
Outline: as §2

Tov112D = experiment: as above; settings: Gynecologic cancer cell panel viability, ATPlite luminescence, 48 h; series mostly up to 57.5 µM
Outline: as §2

C33A = experiment: as above; settings: Gynecologic cancer cell panel viability, ATPlite luminescence, 48 h; series mostly up to 57.5 µM
Outline: as §2

Es-2 = experiment: as above; settings: Gynecologic cancer cell panel viability, ATPlite luminescence, 48 h; series mostly up to 57.5 µM
Outline: as §2

Hek293T = experiment: as above; settings: Gynecologic cancer cell panel viability, ATPlite luminescence, 48 h, control line for the selectivity index; series mostly up to 57.5 µM
Outline: as §2

Tov-21-G = experiment: as above; settings: Gynecologic cancer cell panel viability, ATPlite luminescence, 48 h; series mostly up to 57.5 µM
Outline: as §2

JEG-3 = experiment: as above; settings: Gynecologic cancer cell panel viability, ATPlite luminescence, 48 h; series mostly up to 57.5 µM
Outline: as §2

Sequence of Glutathione peroxidase 1 (Homo sapiens) (P07203 whole entry, looked up): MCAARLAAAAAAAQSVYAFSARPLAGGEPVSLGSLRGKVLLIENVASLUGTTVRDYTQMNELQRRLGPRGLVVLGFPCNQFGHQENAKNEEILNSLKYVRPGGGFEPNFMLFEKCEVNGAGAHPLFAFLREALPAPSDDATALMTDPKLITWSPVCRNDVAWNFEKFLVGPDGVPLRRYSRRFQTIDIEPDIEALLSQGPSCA
Sequence of Calcium and integrin-binding protein 1 (Homo sapiens) (Q99828 whole entry, looked up): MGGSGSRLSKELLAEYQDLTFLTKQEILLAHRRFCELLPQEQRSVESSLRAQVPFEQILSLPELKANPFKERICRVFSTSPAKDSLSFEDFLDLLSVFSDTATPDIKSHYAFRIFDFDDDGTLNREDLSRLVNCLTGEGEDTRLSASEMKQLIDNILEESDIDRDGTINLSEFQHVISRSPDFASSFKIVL
Sequence of Phospholipid hydroperoxide glutathione peroxidase GPX4 (Homo sapiens) (P36969 whole entry, looked up): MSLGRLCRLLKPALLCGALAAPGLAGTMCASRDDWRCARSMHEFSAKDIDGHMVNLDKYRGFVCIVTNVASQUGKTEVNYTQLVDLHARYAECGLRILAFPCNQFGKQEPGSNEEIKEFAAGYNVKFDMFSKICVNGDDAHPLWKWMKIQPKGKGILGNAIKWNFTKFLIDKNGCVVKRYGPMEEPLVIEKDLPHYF

Question: What does the source list for `COc1cccc(NCC(F)Cn2c3ccc(Br)cc3c3cc(Br)ccc32)c1` (configuration not stated)?
Answer: Potency [1]: inactive; Potency [2]: inactive; Potency [3]: inactive; Potency [4]: inactive; Potency [5]: inactive; outcome [6]: inactive; Potency [7]: inactive; Potency [8]: inactive; Potency [9]: inactive; Potency (HaCat): 8200 nM (active); Potency (NIH3T3): 20600 nM (active); Potency (CASKI): 7940 nM (active); Potency (OV90): inactive; Potency (PA-1): 20000 nM (active); Potency (Tov112D): 10000 nM (active)

Question: For `C[C@@H]1O[C@@H](O[C@H]2CC[C@@]3(C)C(CC[C@@H]4C3CC[C@]3(C)[C@@H](C5=CC(=O)OC5)CC[C@]43O)C2)[C@H](O)[C@H](O)[C@H]1O` (some centres not stated), which Potency [1] is on record?
Answer: inactive

Question: And the Potency [2]?
Answer: inactive

Question: What about the Potency [3] of the same compound?
Answer: inactive

Question: And the Potency [5]?
Answer: inactive

Question: What about the outcome [6] of the same compound?
Answer: inactive [at 25.7 µM]

Question: And the Potency [7]?
Answer: inactive

Question: What about the Potency [8] of the same compound?
Answer: inactive

Question: And the Potency [9]?
Answer: inactive

Question: What about the Potency (HaCat) of the same compound?
Answer: 2820 nM (active)

Question: And the max response (NIH3T3)?
Answer: -2.8%

Question: What about the Potency (C33A) of the same compound?
Answer: 1000 nM (active)

Question: And the Potency (CASKI)?
Answer: 4470 nM (active)

Question: What about the Potency (Es-2) of the same compound?
Answer: 1260 nM (active)

Question: And the Potency (Hek293T)?
Answer: 1000 nM (active)

Question: And the Potency (OV90)?
Answer: 5620 nM (active)

Question: What about the Potency (PA-1) of the same compound?
Answer: 1000 nM (active)

Question: What about the Potency (Tov-21-G) of the same compound?
Answer: 1000 nM (active)

Question: And the Potency (Tov112D)?
Answer: 355 nM (active)

Question: What does the source list for `CCC1CC2CN3CCc4c([nH]c5ccccc45)C(C(=O)OC)(C2)C13` (configuration not stated)?
Answer: Potency [1]: inactive; Potency [2]: inactive; Potency [3]: inactive; Potency [4]: inactive; Potency [5]: inactive; outcome [6]: inactive; Potency [8]: inactive; Potency [9]: inactive; max response (NIH3T3): -4.92%; Potency (C33A): inactive; Potency (CASKI): inactive; Potency (Es-2): inactive; Potency (Hek293T): inactive; Potency (JEG-3): inactive; Potency (OV90): inactive; Potency (PA-1): inactive; Potency (Tov-21-G): inactive; Potency (Tov112D): inactive

Question: With `C=C(CO)[C@@]12O[C@@H]1[C@@]1(C)C(=CC2=O)CC[C@@H](O)[C@@H]1C` as the compound, how does the Potency [1] read?
Answer: inactive

Question: What about the Potency [2] of the same compound?
Answer: inactive

Question: And the Potency [3]?
Answer: inactive

Question: And the Potency [4]?
Answer: inactive

Question: What about the Potency [5] of the same compound?
Answer: inactive

Question: What about the outcome [6] of the same compound?
Answer: inactive

Question: What about the Potency [7] of the same compound?
Answer: inactive

Question: And the Potency [9]?
Answer: inactive

Question: What about the outcome (HaCat) of the same compound?
Answer: inactive

Question: And the Potency (NIH3T3)?
Answer: 7310 nM (active)

Question: What about the Potency (CASKI) of the same compound?
Answer: inactive

Question: What about the Potency (JEG-3) of the same compound?
Answer: inactive

Question: Which Potency [1] does the source give for `CO/C1=C\C(C)=C\[C@@H](C)[C@@H](O)[C@@H](C)C/C(C)=C/C=C/[C@H](OC)[C@@H]([C@@H](C)[C@@H](O)[C@H](C)[C@@]2(O)C[C@@H](O)[C@H](C)[C@@H](C(C)C)O2)OC1=O` here?
Answer: inactive

Question: And the Potency [2]?
Answer: inactive

Question: And the Potency [3]?
Answer: inactive

Question: And the outcome [6]?
Answer: inactive

Question: What about the Potency [7] of the same compound?
Answer: inactive

Question: What about the Potency [8] of the same compound?
Answer: inactive

Question: And the Potency [9]?
Answer: inactive

Question: And the Potency (C33A)?
Answer: 141 nM (active)

Question: What about the Potency (CASKI) of the same compound?
Answer: inactive

Question: And the Potency (Es-2)?
Answer: 79.4 nM (active)

Question: And the Potency (Hek293T)?
Answer: 100 nM (active)

Question: And the Potency (JEG-3)?
Answer: inactive

Question: And the Potency (OV90)?
Answer: 89.1 nM (active)

Question: And the Potency (PA-1)?
Answer: 89.1 nM (active)

Question: And the Potency (Tov112D)?
Answer: 100 nM (active)

Question: What does the source list for `Cc1ncc(OC[C@@]2(c3cccc(F)c3)C[C@H]2C(=O)Nc2ccc(F)cn2)c(C)n1`?
Answer: Potency [3]: inactive; Potency [4]: inactive; Potency [5]: inactive; outcome (HaCat): inactive; outcome (NIH3T3): inactive

Question: With `C[C@@H](CN1CCC2(CC1)C(=O)NCN2c1cccc(F)c1)NC(=O)c1ccc(Br)cc1` as the compound, how does the Potency [1] read?
Answer: inactive

Question: And the Potency [2]?
Answer: inactive

Question: What about the Potency [3] of the same compound?
Answer: inactive

Question: What about the Potency [4] of the same compound?
Answer: inactive

Question: And the outcome [6]?
Answer: inactive

Question: And the Potency [7]?
Answer: inactive

Question: And the Potency [8]?
Answer: inactive

Question: What about the Potency [9] of the same compound?
Answer: inactive

Question: What about the Potency (C33A) of the same compound?
Answer: inactive

Question: What about the Potency (Es-2) of the same compound?
Answer: inactive

Question: What about the Potency (JEG-3) of the same compound?
Answer: inactive

Question: What about the Potency (OV90) of the same compound?
Answer: inactive

Question: And the Potency (PA-1)?
Answer: inactive

Question: And the Potency (Tov-21-G)?
Answer: inactive
